PubChem BioAssay (NCATS)
Values joined by “and” are separate entries in the source; they are usually repeats but may differ in a detail not shown here. Equal values may be shown once. Inconclusive results are not listed. Entries that show only a call come without a potency. The source holds several records for some structures; these can differ, active in one and inactive in another. Active and inactive are the calls of the source. Unless noted, calls follow the shape of the dose curve; as a rule, active = well fitted curve in the direction sought with a large enough effect; inconclusive = small, poorly fitted or top-dose-only effect, or another doubt; inactive = no such curve, though single readings can be large; an effect the other way counts as inactive or inconclusive.

Columns and labels:
[1] = system: OV90; experiment: Primary qHTS to identify gynecologic anti-cancer compounds using libraries of approved drugs and bioactive compounds (AID 1345084); conditions: Gynecologic cancer cell panel viability, ATPlite luminescence, 48 h; series mostly up to 57.5 µM; also: nearly all actives have a fitted effect of over 55% in size; also: potency is read from the fitted curve at half-maximal effect
How it was run: (§1)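 Five-concentration response, 48 h; readout is ATP-driven luciferase luminescence.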

[2] = system: PA-1; experiment: as above; conditions: Gynecologic cancer cell panel viability, ATPlite luminescence, 48 h; series mostly up to 57.5 µM
How it was run: as §1

[3] = system: SKOV3; experiment: as above; conditions: Gynecologic cancer cell panel viability, ATPlite luminescence, 48 h; series mostly up to 57.5 µM
How it was run: as §1

[4] = system: Tov-21-G; experiment: as above; conditions: Gynecologic cancer cell panel viability, ATPlite luminescence, 48 h; series mostly up to 57.5 µM
How it was run: as §1

[5] = system: Tov112D; experiment: as above; conditions: Gynecologic cancer cell panel viability, ATPlite luminescence, 48 h; series mostly up to 57.5 µM
How it was run: as §1

[6] = Drug repurposing screens with cells derived from glioblastoma tumor samples (AID 1345199); conditions: GBM patient neurospheres viability, ATP luminescence, 48 h; also: nearly all actives have a fitted effect of over 40% in size; also: potency is read from the fitted curve at half-maximal effect
How it was run: (§2)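 Four patient lines of CD133+ GBM neurospheres were screened at several concentrations; hits were retested in those lines plus three slower-growing GBM lines, using 48-hour treatment and ATP-based viability.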

[7] = system: astro; experiment: as above; conditions: viability, ATP luminescence, 48 h; series mostly up to 45.9 µM
How it was run: as §2

[8] = biological target: Nuclear receptor subfamily 1 group I member 2 (Rattus norvegicus) (UniProt Q9R1A7); experiment: qHTS assay for small molecule activators of the rat pregnane X receptor (rPXR) signaling pathway (AID 651751; call rule not given here); conditions: rPXR reporter cells, luciferase (One-Glo), 24 h
[9] = qHTS assay for small molecule activators of the human pregnane X receptor (PXR) signaling pathway (AID 720659; call rule not given here)
[10] = at 45.9 µM (top of the series), tumour line B
[11] = at 45.9 µM (top of the series), tumour line D
[12] = at 46 µM (top of the series), tumour line A

Chain of Nuclear receptor subfamily 1 group I member 2 (Rattus norvegicus) (Q9R1A7 whole entry, looked up): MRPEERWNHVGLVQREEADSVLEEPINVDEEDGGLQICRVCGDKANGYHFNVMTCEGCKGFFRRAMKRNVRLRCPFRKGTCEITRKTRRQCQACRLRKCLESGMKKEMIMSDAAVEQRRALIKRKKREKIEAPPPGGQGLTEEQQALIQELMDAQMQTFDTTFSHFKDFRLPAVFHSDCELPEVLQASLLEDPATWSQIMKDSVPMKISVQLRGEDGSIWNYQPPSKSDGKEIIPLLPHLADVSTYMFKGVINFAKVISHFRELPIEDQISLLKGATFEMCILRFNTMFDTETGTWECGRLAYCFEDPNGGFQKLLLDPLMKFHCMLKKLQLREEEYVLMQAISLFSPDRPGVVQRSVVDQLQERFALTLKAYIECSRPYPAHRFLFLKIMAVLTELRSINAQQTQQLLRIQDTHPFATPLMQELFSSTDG

In the case of `CC(=O)[C@H]1CC[C@H]2[C@@H]3CC[C@H]4C[C@H](O)CC[C@]4(C)[C@H]3C(=O)C[C@]12C`, the Potency [1] is reported as “inactive”, the Potency [2] is reported as “inactive” and the Potency [3] is reported as “inactive”. For the same molecule, the Potency [4] was “inactive”, the Potency [5] was “inactive” and the activity, negative = cell killing [6, 10] was -8.44% (inactive). The activity, negative = cell killing [6, 11] was -5.23% (inactive) and the Potency [7] was “inactive”.
In the case of `CC(=O)[C@H]1CC[C@H]2[C@@H]3CC[C@H]4C[C@](C)(O)CC[C@]4(C)[C@H]3CC[C@]12C`, the Potency [1] is reported as “inactive”, the Potency [2] is reported as “inactive” and the Potency [3] is reported as “inactive”. For the same molecule, the Potency [4] was “inactive”, the Potency [5] was “inactive” and the activity, negative = cell killing [6, 10] was -20.7% (inactive). The Potency [7] was “inactive”.
With `CC(C)NCC(O)c1ccccc1Cl` (configuration not stated) the Potency [1] was “inactive”, the Potency [2] was “inactive” and the Potency [3] was “inactive”. For the same molecule, the Potency [4] was “inactive”, the Potency [5] was “inactive” and the activity, negative = cell killing [6, 10] was -16.7% (inactive). The activity, negative = cell killing [6, 11] was -18.1% (inactive) and the Potency [7] was “inactive”.
In the case of `CCN(CC)CCN1C(=O)CN=C(c2ccccc2F)c2cc(Cl)ccc21`, the Potency [1] is reported as “inactive”, the Potency [2] is reported as “inactive” and the Potency [3] is reported as “inactive”. The Potency [4] was “inactive”, the Potency [5] was “inactive” and the activity, negative = cell killing [6, 10] was -20.2% (inactive). The Potency ([6]; tumour line A) was 14.1 µM (active) and the Potency [7] was “inactive”.
For `O=c1oc2ccccc2c(O)c1C(CC(O)c1ccc(-c2ccc(Br)cc2)cc1)c1ccccc1` (configuration not stated), the Potency [1] was “inactive”, the Potency [2] was “inactive” and the Potency [3] was “inactive”. For the same molecule, the Potency [4] was “inactive”, the Potency [5] was “inactive” and the activity, negative = cell killing [6, 10] was -19.7% (inactive). For the same molecule, the max response [8] was -13.3% (inactive) and the outcome [9] was “inactive”.
In the case of `Cn1c(CCCC(=O)O)nc2cc(N(CCCl)CCCl)ccc21`, the Potency [1] is reported as “inactive”, the Potency [2] is reported as “inactive” and the Potency [3] is reported as “inactive”. The Potency [4] was “inactive”, the Potency [5] was “inactive” and the activity, negative = cell killing [6, 10] was -8.98% (inactive). The activity, negative = cell killing [6, 11] was -16.3% (inactive) and the Potency [7] was “inactive”.
For `Clc1cccc(N2CCNCC2)c1`, the Potency [1] was “inactive”, the Potency [2] was “inactive” and the Potency [3] was “inactive”. For the same molecule, the Potency [4] was “inactive”, the Potency [5] was “inactive” and the activity, negative = cell killing [6, 10] was -20% (inactive). For the same molecule, the Potency ([6]; tumour line A) was 35.5 µM (active) and the Potency [7] was “inactive”.
For `CCCN1CCC[C@@H]2Cc3[nH]ncc3C[C@H]21`, the Potency [1] was “inactive”, the Potency [2] was “inactive” and the Potency [3] was “inactive”. For the same molecule, the Potency [4] was “inactive”, the Potency [5] was “inactive” and the activity, negative = cell killing [6, 10] was -3.57% (inactive). The activity, negative = cell killing [6, 11] was -3.31% (inactive) and the Potency [7] was “inactive”.
In the case of `NCCc1cc(O)c(O)cc1O`, the Potency [1] is reported as “inactive”, the Potency [2] is reported as “inactive” and the Potency [3] is reported as “inactive”. The Potency [4] was “inactive”, the Potency [5] was “inactive” and the activity, negative = cell killing [6, 10] was -19% (inactive). The activity, negative = cell killing [6, 11] was -22% (inactive) and the Potency [7] was “inactive”.
In the case of `C=CCN1CC[C@]23c4c5ccc(O)c4O[C@H]2C(=O)CC[C@@]3(O)[C@H]1C5`, the Potency [1] is reported as “inactive”, the Potency [2] is reported as “inactive” and the Potency [3] is reported as “inactive”. For the same molecule, the Potency [4] was “inactive”, the Potency [5] was “inactive” and the activity, negative = cell killing [6, 11] was -22.2% (inactive). The activity, negative = cell killing [6, 12] was 15.9% (inactive) and the Potency [7] was “inactive”.
In the case of `Oc1cccc2cccnc12`, the Potency [1] is reported as “inactive”, the Potency [2] is reported as “inactive” and the Potency [3] is reported as “inactive”. The Potency [4] was “inactive”, the Potency [5] was “inactive” and the activity, negative = cell killing [6, 10] was -22.3% (inactive). For the same molecule, the activity, negative = cell killing [6, 11] was -9.58% (inactive) and the outcome [9] was “inactive”.
For `C[C@]12C/C(=C/O)C(=O)C[C@@H]1CC[C@@H]1[C@@H]2CC[C@@]2(C)[C@H]1CC[C@]2(C)O`, the Potency [1] was “inactive”, the Potency [2] was “inactive” and the Potency [3] was “inactive”. The Potency [4] was “inactive”, the Potency [5] was “inactive” and the activity, negative = cell killing [6, 10] was -10.4% (inactive). For the same molecule, the activity, negative = cell killing [6, 11] was -15.9% (inactive), the Potency [7] was “inactive” and the max response [8] was -5.34% (inactive) and -0.621% (inactive). For the same molecule, the outcome [9] was “inactive”.
With `CCN(CC)C(=O)N[C@@H]1C=C2c3cccc4[nH]cc(c34)C[C@@H]2N(C)C1` the Potency [1] was “inactive”, the Potency [2] was “inactive” and the Potency [3] was “inactive”. The Potency [4] was “inactive”, the Potency [5] was “inactive” and the activity, negative = cell killing [6, 10] was -7.53% (inactive). The activity, negative = cell killing [6, 11] was -22.7% (inactive) and the Potency [7] was “inactive”.
With `CCN(C(C)=O)c1cccc(-c2ccnc3c(C#N)cnn23)c1` the Potency [1] was “inactive”, the Potency [2] was “inactive” and the Potency [3] was “inactive”. For the same molecule, the Potency [4] was “inactive”, the Potency [5] was “inactive” and the activity, negative = cell killing [6, 10] was -13.5% (inactive). The activity, negative = cell killing [6, 11] was -2.81% (inactive) and the Potency [7] was “inactive”.
In the case of `CCCC1CCCCN1` (configuration not stated), the Potency [1] is reported as “inactive”, the Potency [2] is reported as “inactive” and the Potency [3] is reported as “inactive”. For the same molecule, the Potency [4] was “inactive”, the Potency [5] was “inactive” and the activity, negative = cell killing [6, 10] was -22.5% (inactive). The activity, negative = cell killing [6, 11] was -32.7% (inactive) and the Potency [7] was “inactive”.
With `CC(=O)Nc1cc([As](=O)(O)O)ccc1O` the Potency [1] was “inactive”, the Potency [2] was “inactive” and the Potency [3] was “inactive”. For the same molecule, the Potency [4] was “inactive”, the Potency [5] was “inactive” and the activity, negative = cell killing [6, 10] was -26.4% (inactive). The activity, negative = cell killing [6, 11] was -5.27% (inactive) and the Potency [7] was “inactive”.
In the case of `Oc1cc(Cl)ccc1Oc1ccc(Cl)cc1Cl`, the Potency [1] is reported as “inactive”, the Potency [2] is reported as “inactive” and the Potency [3] is reported as 35.5 µM (active) and inactive. The Potency [4] was “inactive”, the Potency [5] was “inactive” and the activity, negative = cell killing [6, 12] was -27.9% (inactive). The Potency [7] was 28.2 µM (active), the max response [8] was -4.24% (inactive) and the outcome [9] was “inactive”.
In the case of `O=C(O)c1ccc2[nH]cc(CCCCN3CC=C(c4ccccc4)CC3)c2c1`, the Potency [1] is reported as “inactive”, the Potency [2] is reported as “inactive” and the Potency [3] is reported as “inactive”. The Potency [4] was “inactive”, the Potency [5] was “inactive” and the activity, negative = cell killing [6, 10] was -0.385% (inactive). The activity, negative = cell killing [6, 11] was -15.3% (inactive) and the Potency [7] was “inactive”.
With `CN(C)[C@@H]1C(=O)C(C(N)=O)=C(O)[C@@]2(O)C(=O)C3=C(O)c4c(O)cccc4[C@@](C)(O)[C@H]3C[C@@H]12` the Potency [1] was “inactive”, the Potency [2] was “inactive” and the Potency [3] was “inactive”. The Potency [4] was “inactive”, the Potency [5] was “inactive” and the activity, negative = cell killing ([6]; at 21.2 µM (top of the series), tumour line B) was -16.2% (inactive). The activity, negative = cell killing ([6]; at 21.2 µM (top of the series), tumour line D) was -21.5% (inactive) and the Potency [7] was “inactive”.
For `N[C@@H]1C[C@H]1c1ccccc1`, the Potency [1] was “inactive”, the Potency [2] was “inactive” and the Potency [3] was “inactive”. For the same molecule, the Potency [4] was “inactive”, the Potency [5] was “inactive” and the activity, negative = cell killing [6, 10] was -7.72% (inactive). The activity, negative = cell killing [6, 11] was -6.02% (inactive) and the Potency [7] was “inactive”.
